The record followed here is PubChem BioAssay (NCATS).

Structures are written as SMILES. Records with an inconclusive call do not appear. Values without a mark were called inactive. Calls of active or inactive are those of the source. The call rests on the fitted dose curve; in most records, active means well fitted inhibition curve with a large enough effect; inconclusive means small, poorly fitted or top-dose-only effect; inactive means flat fitted curve, though single readings scatter.
On the % scale 0 is the no-effect control and ±100 the full control effect; potency means the concentration at half of the fitted maximal effect.

This experiment concerns KB-3-1. As to the kind of experiment: Cytotoxic Profiling of Annotated Libraries Using Quantitative High-Throughput Screening (AID 1296008). Further: nearly all actives have a fitted effect of over 60% in size. The following applies: Five cell lines viability, CellTiter-Glo ATP luminescence, 48-72 h; max response: hits give low values. A digest of the protocol:
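Cytotoxicity was measured as CellTiter-Glo ATP luminescence, read after 10 min at room temperature. Compound treatment of the cells lasted 48 or 72 hr at 37 degrees Celsius in a qHTS format.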
`CCC1C(=O)N(C)c2cnc(Nc3ccc(C(=O)NC4CCC(N5CCN(CC6CC6)CC5)CC4)cc3OC)nc2N1C(C)C` (centres undefined): the Potency is 5.2 nM (active).
Regarding `C[C@@H]1O[C@@H](O[C@H]2[C@H](O)[C@@H](O)[C@H](OC3CCC4(C)C5CCC(C)(C(CO)OC6OC(CO)C(O)C(O)C6O)CC5=CCC4C3(C)C)O[C@@H]2CO)[C@H](O)[C@H](O)[C@H]1O` (some centres undefined), the max response was 0.989%.
Turning to `C[C@@H]1C[C@@H](O)[C@@]23CO[C@@H](O)[C@@H]2CCC[C@@H]3[C@@]12C[C@@H](c1ccoc1)OC2=O`, the max response was 7.75%.
For the molecule `CC(C)(C)OC(=O)N1CCC(OCc2nc(-c3ccncc3)no2)CC1`, the max response was -6.38%.
In the case of `CC1(C)CC[C@]2(C(=O)O[C@@H]3O[C@H](CO)[C@@H](O)[C@H](O)[C@H]3O)CC[C@]3(C)C(=CCC4[C@@]5(C)C[C@@H](O)[C@H](O)C(C)(C)C5CC[C@]43C)C2[C@@H]1O` (some centres undefined), the outcome was inactive.
In the case of `CC(C)C(NC(=O)c1ccc2ccccc2n1)C(=O)NC(CC(=O)O)C(=O)COc1c(F)cccc1F` (centres undefined), the max response was 2.53%.
Take `CC1=CC(=O)CC(C)(C)[C@@]1(O)CC[C@@H](C)O[C@@H]1O[C@H](CO)[C@@H](O)[C@H](O)[C@H]1O`: the max response is 1.23%.
`CC(O)/C=C/C1C(C)C(O[C@@H]2O[C@H](CO)[C@@H](O)[C@H](O)[C@H]2O)C(O)CC1(C)C` (some centres undefined): the max response is 3.1%.
Same read-out and setting: the value for `CO[C@H]1C[C@@H]2CC[C@@H](C)[C@@](O)(O2)C(=O)C(=O)N2CCCC[C@H]2C(=O)O[C@H]([C@H](C)C[C@H]2CC[C@@H](OP(C)(C)=O)[C@H](OC)C2)CC(=O)[C@H](C)/C=C(\C)[C@@H](O)[C@@H](OC)C(=O)[C@H](C)C[C@H](C)/C=C/C=C/C=C/1C` was 4.5%.
